# Assay results taken from the supplement of paper PMC6555819.
# Columns and labels:
# Experiment in all cases: PBM binding z-score (relative to random genomic background probes); higher = stronger binding; sequences stand for … in GC…GCGATTGACAGCGTAGAATGAAGG
# [1] = system: RARb homodimer (NR concentration 270 nM)
# Outline: (§1)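 Each nuclear receptor dimer, without ligand, was incubated for 1 h on custom Agilent 4×180K protein-binding microarrays. Binding was detected with antibodies against each partner (one per run), and scanned fluorescence was regression-normalized. The binding z-scores are referenced to random human genomic background probes.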
# [2] = system: RARg:RXRa (NR concentration 270 nM, RXRa partner concentration 90 nM)
# Outline: as §1
# [3] = system: RARg homodimer (NR concentration 270 nM)
# Outline: as §1
# [4] = system: RXRa DBDmut IVT, anti-RXR (DBD mutation: RXRa K156A/R161A, NR concentration 90 nM)
# Outline: as §1
# [5] = system: RXRa homodimer (NR concentration 180 nM)
# Outline: as §1
# [6] = system: THRa:RXRa (NR concentration 90 nM, RXRa partner concentration 90 nM)
# Outline: as §1
# [7] = system: THRa homodimer (NR concentration 90 nM)
# Outline: as §1
# [8] = system: VDR homodimer (NR concentration 270 nM)
# Outline: as §1
Sequence,PBM binding z-score [1],PBM binding z-score [2],PBM binding z-score [3],PBM binding z-score [4],PBM binding z-score [5],PBM binding z-score [6],PBM binding z-score [7],PBM binding z-score [8]
CGACCAAGGTCATAGGAGGTCAGTGAAGACAGAT,5.12,6.79,7.3,3.53,6.92,5.03,2.69,4.77
AGTCAAAGTTCTGGACGAGGTAACGTAAAGCACG,-0.148,0.171,0.32,-0.639,0.0678,1.41,0.761,-0.322
ATCCCTAGGTAACAAGTTCAGTGAAAGAGAGGAC,1.94,1.09,1.15,0.955,0.712,1.65,1.17,2.48
CGAACTAGGTCAAGGACAGTGGATCTCCGCACGC,3.1,3.74,4.5,1.34,2.41,3.05,2,0.315
ATATGTAGGTTAAGGGTGATTCAGGTTGGTTCGC,1.8,1.14,1.06,0.792,1.62,1.56,1.39,1.41
GCGACTGGGGCAAAGCATGTTACCATAAGGTTGG,0.192,0.235,0.278,0.0488,0.0784,0.269,-0.43,-0.625
ACTATTAGTTGAGACGAGGGGAACCGATAGGTTG,-0.242,0.21,0.42,0.612,0.177,1.13,-0.473,0.00117
AATACAGGGTCATCGTAGGCCACAGTACGCACAG,4.02,6,5.52,3.39,6.9,4.93,1.72,3.13
GGAACGAGGGCATTCGAGTTTATAGCATGGCGAT,0.829,1.22,1.53,3.83,0.915,3.48,-0.483,4.64
ATCTTTAGGTAAAAGTTCAGTGAATCCCGAGGAT,2.61,1.69,1.85,1.27,1.57,1.76,0.573,1.63
CCTACTGGGCTATTCAGAGGTCATTGATCATATG,3.63,3.55,2.52,1.07,3.56,3.16,1.28,3.02
TCTCGGAGGACACGAAAGTTCAGAGCTCGACATC,3.16,2.2,3.44,1.32,1.14,2.22,0.943,2.55
ATATGTAAGTTATCGGGTCATTCAGTTTGCGCAT,2.48,2.12,1.48,1.61,2.59,3.24,2.84,3.74
CCGAGTCGGTTATGGGGCATTCAGGCAACGGTGA,0.462,-0.0743,-0.117,-0.648,-0.27,0.224,-0.00692,0.0226
ACAGACAGGTGAGTGAAGATAACTCAGCTGGACG,-0.405,0.185,0.475,-0.658,0.111,-0.344,-0.684,-0.624
TCTAGTTGGCCAAAGGTCACACACTCGAAATGCG,5.04,6.5,6.31,1.5,7.78,3.78,1.77,2.27
CCTTACGGGTCGCGAGGTTATAGCACGACGAGCG,1.57,3.39,2.09,0.0933,4,2.25,0.349,0.904
ATCGAAAGGTCGACGAGGTAAGTATACACCGTTT,2.39,3.89,3.66,1.2,4.03,3.14,0.239,0.679
CCATACGGGTCAAGGTTATAGCACGGGTGGTACG,3.43,4.7,4.33,0.452,4.65,2.85,0.691,1.15

Sequence,PBM binding z-score [1],PBM binding z-score [2],PBM binding z-score [3],PBM binding z-score [4],PBM binding z-score [5],PBM binding z-score [6],PBM binding z-score [7],PBM binding z-score [8]
TCTGTTAGGTCAGTTGGTCAGCTAACGAGCTGCC,3.01,3.01,4.2,1.33,1.19,2.68,1.69,0.469
ACAGACAGGTGAGTGAAGGTATCTCAGCTGGACG,-0.269,-0.0868,0.333,-0.121,0.228,-0.00206,-0.781,-0.981
CCGACTGGGGCAAAGGTTCCCATACTCAGTACGA,0.64,0.839,0.494,-0.0939,0.724,-0.141,-0.168,-0.00727
CCTCGGAGTACAACAGGAGGTCAGAGCTGCCAGA,2.99,3.01,2.39,1.27,1.86,2.16,0.436,1.47
CAAACTAGGTTAAGGTCAAAGTCGGTTTGTGCCA,4.49,5.11,4.99,2.74,5.29,4.54,5.29,4.48
GTACCAAGGTGAATAGGTCGTTGAGGAGTAGGCG,1.97,2.83,1.46,-0.482,1.63,1.76,0.714,0.676
ATCGAAAGGTCGAGGGGAGTATAGAGAAAGGGAA,2.84,4.18,4.21,1.4,3.94,2.05,0.272,0.958
CCTACTGGGCCAAAAAGGTCATCGATGCCGATAA,4.84,5.18,4.77,0.518,5.25,3.28,0.651,1.99
ATCTCAAGGTAACCAAGTTCAGTGAATGCCGAAC,1.51,1.21,1.06,1.01,0.816,2.24,1.06,3.2
CCTACTGGGCCATTCCGAGGTCATTGATCATATG,3.36,3.43,2.28,1.08,2.86,3.68,3.62,4.08
GCTGCTAGGTCAACCGATGGTCAGCTAAAGCTCG,3.51,5.42,5.15,1.31,3.11,2.71,0.689,-0.333
AGATCGAGGGCAATGAGTTGATAGCACGGGTGGC,1.18,0.862,1.38,1.73,0.854,0.856,0.0154,2.44
TCATATAGGTAATACAGGCGAAAGTCGGCATCTA,-0.403,0.375,0.171,1.23,0.623,-0.0703,-0.232,-0.187
ACACACAGGTGATGAAGGTAACTCAGGCTATCAT,0.43,0.435,0.664,0.355,0.276,1.06,0.194,0.17
ATCGAAAGGTCGTGGTGAGTATAGAGAAAGGGAA,2.85,4.45,3.8,1.52,4.79,2.82,0.58,1.23
GCATATCGGTAATACAAGGTGAAAGTCCGATTGT,0.774,0.308,0.268,0.112,0.446,3.07,0.911,-0.28
ACCTCTAGGTAAAGATAGTTCAGTGAATGCAAAT,0.723,0.4,0.505,0.0276,0.0359,0.533,-0.346,0.268
CTCGAAAGGACGTGCTCAGGTGAGTATACCAAAC,0.589,0.291,0.547,0.19,-0.118,1.17,0.542,-0.391
CAAACTAGGTCACACAGGTCAAAGTCCGTGCGTA,5.02,6.04,5.85,2.27,5.62,4.13,2.13,4.16

Sequence,PBM binding z-score [1],PBM binding z-score [2],PBM binding z-score [3],PBM binding z-score [4],PBM binding z-score [5],PBM binding z-score [6],PBM binding z-score [7],PBM binding z-score [8]
TTAGCAAGGTGAAGGTCGTTGATCCCTCTGTAGA,1.68,1.09,1.04,-0.172,1.53,2.03,0.432,0.356
TCTTGTAGATCAGCGGGTTAAGAAAGCTGGCCAA,0.0505,-0.0561,-0.559,0.982,0.349,0.0519,-0.241,-0.169
TAGCCTATGTCATGGGCCAGTATACCACGCGAAC,0.149,0.192,0.474,-0.981,0.178,-0.349,-0.74,-0.627
TCAGACAGGTGAAGGTGACTCAGGTACGCAGTCG,1.6,0.814,0.949,0.889,0.995,1.66,0.461,0.358
CCTACTGGGCCAAGGTCATTCATCAGTCAAAGCA,3.52,3.84,3.48,1.7,3.42,3.44,2.53,3.56
TTACCAAGGTGAAGGTCATTGATCCCTCTGTAGA,3.83,3.84,3.53,1.15,4.16,3.41,1.74,2.17
CATACAGGGTCAGCTAGTCCAGAGTAGGGACGGC,2.88,4.26,4.24,1.65,4.04,2.86,0.757,1.68
GCTGCTAGGTCAGGTGGGTCAGCTAACGGGTACG,3.64,3.41,4.26,0.0363,2.07,2.57,0.719,0.861
CCTAGTTGGTCAAGGACACACACGCTATAGGTAC,1.47,1.19,1.81,0.547,0.578,2.95,2.82,1.33
TCGAGTAGGTTAGTCGGGGCATTCAACCAACATA,0.661,0.183,0.0739,0.482,0.119,1.28,0.217,0.466
CCTACTGGGCCAACGTCATTGATCAGTCAAAGCA,0.446,-0.195,-0.0642,-0.651,-0.328,-0.204,-0.526,-0.545
CCTCGGAGGACAGAAGGTGAGAGCTGTCCGCTTT,1.05,0.543,0.503,-0.26,-0.253,0.747,-0.514,-0.603
CGAACTAGGTCATTGACAGGACTGTGAATAGTAA,2.4,3.66,4.03,2.31,2.35,2.49,0.524,0.706
CCTCGGAGGACAGAAGGTCAGACCTGTCCGCTTT,3.7,3.17,3.3,0.392,2.08,2.39,-0.0906,0.229
TCTAGTTGTTCACGGAGGTCACACACGACGGGTA,4.05,3.97,3.7,1.18,4.36,3.39,2.47,3.06
GCAGACAGGTGAAACGCAGGGAACTCAGGGTGGC,-0.128,0.193,0.108,-1.09,0.587,0.258,-0.443,-0.619
GCAGACAGGTGAAACGCATGTAACTCAGGGTGGC,-0.102,0.258,0.151,-0.443,0.749,0.0674,-0.704,-0.736
AGAATGAGGTTATACGTAGATCAGGCAAGAAAGT,0.646,1.78,1.11,1.62,2.14,2.26,0.402,0.719
ATATGTAGGTTAAGGGACATTCAGGTTGGTTCGC,1.6,1.28,1.27,0.615,1.25,1.14,0.815,1.69
